High-throughput results as filed in PubChem.
TcdB inh = inhibitors of Clostridioides difficile toxin B glycohydrolase. P18177. TcdB glycohydrolase enzymatic assay, plate reader. inhibition, % at 9.99 µM. actives 0.24% (n = 350,000). AID 652162; in the data active = inhibition above about 10%
PrPC TRFRET = cell surface PrPC inhibition, primary TR-FRET screen; P04156; TR-FRET read-out; inhibition, % at 13.8 µM; actives 0.43% (n = 370,000); AID 720596; in the data active = inhibition above about 24%; also: 0% = median of the test wells and 100% = reference compound wells
Mtb FBA inh = inhibits M. tuberculosis FBA enzyme; inhibition, % at 1 µM; P9WQA3; actives 2.3% (n = 360,000); purified M. tuberculosis FBA, fluorescence read-out; AID 588726;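 also: 0% = vehicle and 100% = reference inhibitor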
Y pestis TopoI = Y. pestis Topo-I inhibition via cleavage products; activity, % at 10 µM; actives 0.064% (n = 360,000); AID 504884; Y. pestis Topo-I cleavage product accumulation, plate reader; in the data active = activity above about 50%, passing the limit was not always enough
GDH-TPI counter-1 = inhibits GDH-TPI coupling enzymes, artifact for Mtb FBA screen. actives 1.2% (n = 360,000). inhibition, % at 4.8 µM. GDH-TPI coupled enzyme counterscreen, NADH absorbance. AID 588335; in the data active = inhibition above about 30%;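 also: 0% = DMSO wells and 100% = wells lacking the enzyme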
Mtb FBA inh conf = Mtb FBA inhibition, confirmed | shares compounds with Mtb FBA inh | purified M. tuberculosis FBA, fluorescence read-out | inhibition, % at 1 µM | actives 78% (n = 5,600) | AID 651616;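 also: 0% = vehicle wells and 100% = reference inhibitor wells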
GDH-TPI counter-2 = counter-screen for M. tuberculosis FBA inhibitors: GDH-TPI coupled enzyme inhibition; shares compounds with Mtb FBA inh; GDH-TPI coupled enzyme counterscreen, fluorescence; inhibition, % at 1 µM; actives 81% (n = 5,600); AID 652141; in the data active = inhibition above about 10%
* hit, by the source's call; · = no result shown; + = active, no number. A selection: hits, their analogues and other compounds. The true share with any hit is near 3.2%. Rule as the data show it, unless noted: active = inhibition above about 27%; inactive = the rest.

SMILES	TcdB inh	PrPC TRFRET	Mtb FBA inh	Y pestis TopoI	GDH-TPI counter-1	Mtb FBA inh conf	GDH-TPI counter-2
Cc1cc(OCC(=O)NCC(O)c2ccccc2)c2c(C)cc(=O)oc2c1 (stereo unspecified)	-7	1	77*	4	2	17	-3
O=C(NC1CCC(O)CC1)c1cc(-c2ccco2)nc2ccccc12 (stereo unspecified)	4	-3	62*	2	3	53*	38*
O=C(N=Nc1c(O)[nH]c2ccc(Br)cc12)c1ccccc1-n1cccc1	0	7	-2	-9	14	·	·
Fc1ccc(NC(=S)Nc2cccc3ccccc23)cc1F	-2	1	49*	-2	11	24	17*
COc1cccc(-c2cc(C(=O)NC3CC3)c3ccccc3n2)c1	-3	-4	-1	-4	10	·	·
Cc1cccn2c(=O)c3cc(C(=O)NCC4CCCO4)c(=N)n(CCc4ccccc4)c3nc12 (stereo unspecified)	1	-19	109*	2	-5	76*	64*
O=C(O)CCC(=O)Nc1nc2nc(-c3ccccc3)cc(-c3ccccc3)n2n1	·	-7	98*	3	36*	85*	98*
CCOC(=O)COc1nc(-c2ccccc2)cc(-c2ccco2)c1C#N	1	1	58*	17	13	138*	127*
C[C@H]1CN([C@@H](C)CO)C(=O)c2cc(NC(=O)CCN3CCOCC3)ccc2O[C@@H]1CN(C)CC1CCCCC1	-1	·	·	·	·	·	·
CC1=C(Cl)C2=NS(=O)(=O)CCN2C=C1Cl	-2	-10	89*	4	8	159*	116*
Cn1c(CCCNC(=O)c2ccccc2)nc2ccccc21	·	-4	1	-6	6	·	·
Nc1nc(N)c2cc(Sc3cccc(C(F)(F)F)c3)ccc2n1	1	4	52*	1	7	+	177*
O=c1oc2cc(OCc3nn[nH]n3)ccc2c2c1CCCC2	·	4	89*	5	-4	-1	-2
CCCOc1ccc(S(=O)(=O)N2CCOCC2)cc1[N+](=O)[O-]	1	-1	34*	5	-2	72*	63*
C/C=C/c1cnc2c(c1)C(=O)N([C@@H](C)CO)C[C@H](C)[C@@H](CN(C)C(=O)Nc1ccc(OC)cc1)O2	1	·	·	·	·	·	·
CCN(CC)CC(=O)Nc1cc(N(C)C)nc2ccccc12	4	-9	36*	0	38*	30*	26*
CCCn1nc2cc(C(=O)NCc3ccc(OC(F)(F)F)cc3)ccc2c1OCC	-1	14	37*	-1	1	102*	81*
CCOC(=O)c1sc2nc(C)nc(NCc3cccnc3)c2c1C	1	-6	44*	-10	0	108*	88*
Cc1ccc(-n2nc(C)c3c(C)c(CCC(=O)O)c(C)nc32)cc1C	-1	0	40*	-7	2	1	0
CCOC(=O)CSC1=Nc2ccccc2C2=NC(CC(=O)NCc3ccccc3)C(=O)N12 (stereo unspecified)	·	5	29*	4	8	103*	102*
Fc1ccc(C2CC(c3ccco3)=NN2c2ccccc2)cc1 (stereo unspecified)	·	8	60*	-8	8	+	+
O=C(Nc1ccccc1F)N[C@@H]1CC[C@@H](CCNS(=O)(=O)c2ccc(F)cc2)O[C@H]1CO	0	·	·	·	·	·	·
COc1ccc(-c2nc3c(c(=O)[nH]c(=O)n3Cc3ccccc3)n2CCO)cc1	0	7	39*	12	-3	170*	143*
N=c1c(C(=O)NCc2ccccc2)cc2c(=O)n3ccccc3nc2n1Cc1ccco1	4	-26	50*	18	17	88*	78*
O=c1cc(-c2ccco2)oc2ccccc12	1	-13	86*	0	28	7	2
SMILES	TcdB inh	PrPC TRFRET	Mtb FBA inh	Y pestis TopoI	GDH-TPI counter-1	Mtb FBA inh conf	GDH-TPI counter-2
Cc1ccc(NC(=O)C2CCCCC2)cc1C	0	6	-1	7	8	·	·
Cc1cc(=O)n2cccc(O)c2n1	1	-1	75*	9	6	+	+
COC(=O)c1[nH]c2ccc(Cl)cc2c1NC(=O)Oc1ccccc1	·	-5	66*	-4	8	9	-4
O=C(N/N=C/c1cccnc1)c1cc(-c2cccs2)nc2ccccc12	·	-9	56*	-3	16	51*	50*
CCC(=O)N1N=C(c2cccs2)CC1c1ccco1 (stereo unspecified)	-1	-6	3	3	2	·	·
CO[C@@H]1CN(C)C(=O)c2ccc(NC(=O)Nc3ccccc3F)cc2OC[C@@H](C)NC[C@@H]1C	0	·	·	·	·	·	·
N#C/C(=C\c1cccc(O)c1)C(=O)N1CCCCC1	0	-2	0	-3	-1	·	·
CO[C@H](CN(C)S(=O)(=O)c1ccccc1)[C@@H](C)CN(Cc1ccccc1Cl)[C@H](C)CO	-7	·	·	·	·	·	·
Cn1c(=O)c2cc(NC(=O)Nc3cccnc3)ccc2n1-c1ccc(C(C)(C)C)cc1	-1	-3	31*	16	5	27	14*
O=C(Cc1cccs1)N/N=C/c1ccccc1	1	9	1	7	6	·	·
O=c1[nH]c2cc3c(cc2cc1C(c1nnnn1CC1CCCO1)N1CCCC1)OCO3 (stereo unspecified)	·	-3	29*	6	21	+	+
CCC(=O)N1[C@H](CO)[C@@H](c2ccccc2)[C@@H]1CNC(=O)CN1CCOCC1	1	·	·	·	·	·	·
Cc1ccccc1NC(=O)c1ccc2c(c1)N(C)CCS2	1	5	4	3	20	·	·
CCOC(=O)CC(=O)CSc1nc(C)cc(C)c1C#N	·	-3	17	-7	6	·	·
CCOC(=O)c1cn(Cc2ccc(Cl)cc2Cl)c2cc(C)nn2c1=O	0	-3	29*	2	4	72*	59*
CCN(CC)C(=O)COc1ccc2c(c1)C(=O)CC(C)(C)O2	1	3	59*	6	9	87*	72*
